# Test results reported in PubChem BioAssay AID624483 (NMMLSC, 2012).
# Among all 360,000 compounds or so, about 11,000 (3.1%) were called active. Not shown: some 2% with an inconclusive outcome. Rule as the data show it: active = fluorescence intensity above about 16000; inconclusive = no clear call, values can overlap the other calls; inactive = below that. Many of the other results were omitted from the sample, so actives are more common in it than they were.
# Assay: counter-screen for toxin protease inhibitors: compound fluorescence, primary screen, artefact control for toxin protease inhibitor project, biochemical, multiplex microsphere, HTS (AID 624483)
# Details: compound autofluorescence counterscreen, microsphere flow cytometry; stronger effect = higher value
row,Compound,fluorescence intensity
1,COc1cccc(-c2nc3ccc(N4CCN(C)CC4)cc3[nH]2)c1,3340 (inactive)
2,CCOCCCNS(=O)(=O)Cc1ccccc1,18800 (active)
3,CCOC(=O)N1CCN(C(=O)Cc2ccc(-n3c(=S)[nH]c4ccccc4c3=O)cc2)CC1,10600 (inactive)
4,Cc1ccccc1/[N+]([O-])=C/c1ccncc1,3600 (inactive)
5,CCC(=O)N1CCCC1(C)C(=O)Nc1ccc2c(c1)CCN2C(C)=O (configuration not stated),4080 (inactive)
6,CCc1cccc2c(=O)c(C(=O)NCCCOC)c[nH]c12,4150 (inactive)
7,COc1ccc(-c2cc(NC=O)c3ncc(-c4cccc(C(=O)N(C)C)c4)n3c2)c(OC)c1,3580 (inactive)
8,COC(=O)c1ccc2nc(-c3cccc(Br)c3)c(Cc3ccccc3C(F)(F)F)n2c1,5960 (inactive)
9,c1ccc2c(c1)C(=NC1CCCCC1)NC2=NC1CCCCC1,8360 (inactive)
10,CN(C)/C=C/c1c(C#N)c(=O)ncn1Cc1ccccc1,22600 (active)
11,CCOP(=O)(OCC)C(Cc1ccccc1)N=C(c1ccccc1)c1ccccc1 (configuration not stated),5750 (inactive)
12,CCOC(=O)CSc1nnc(CNC(=O)c2cccs2)n1-c1cc(OC)ccc1OC,9680 (inactive)
13,Cc1ccn2c(=O)nc(SCC(=O)NCc3ccc(F)cc3)nc2c1,16300 (active)
14,CCc1ccc(-c2nnn(Cc3nc4ccccc4s3)n2)cc1,22800 (active)
15,CN(C)S(=O)(=O)N1CCN(c2ccc([N+](=O)[O-])cc2)CC1,4070 (inactive)
16,O=C(COc1ccc([N+](=O)[O-])cc1Cl)Nc1ccc2[nH]c(=O)[nH]c2c1,4100 (inactive)
17,O=C(Cc1ccc(Br)cc1)NCCN1CCOCC1,4390 (inactive)
18,COc1ccccc1CC1(C)C(=O)Nc2ccc(OC(F)(F)F)cc21 (configuration not stated),3460 (inactive)
19,COc1ccccc1-c1cc(C(=O)N2CCCCC2)no1,4320 (inactive)
20,OC(c1ccc(F)cc1)c1ncc(-c2cccc(C(F)(F)F)c2)[nH]1 (configuration not stated),2920 (inactive)
21,COc1ccc(NC(=O)COC(=O)C2COc3ccccc3O2)cc1 (configuration not stated),3930 (inactive)
22,O=S1(=O)CC(N2CCN(CCO)CC2)CN1Cc1cn(Cc2cccc(Cl)c2)nn1 (configuration not stated),5760 (inactive)
23,O=C(Nc1ccc(Cl)cn1)c1cnn2cccnc12,4840 (inactive)

row,Compound,fluorescence intensity
1,O=c1c(-c2ccc(Cl)cc2)[n+]([O-])c2ccccc2n1OCc1nc2ccccc2[nH]1,4300 (inactive)
2,CCCNC(=O)C1(C)CCCN(C(=O)c2cccc(OC(C)=O)c2C)C1 (configuration not stated),2790 (inactive)
3,CCOC(=O)C1=C(c2ccccc2)NC(=O)NC1c1cc(OC)c(OC)cc1OC (configuration not stated),2970 (inactive)
4,Cn1c(=O)c2c(nc(CN3CCOCC3)n2Cc2ccccc2)n(C)c1=O,9090 (inactive)
5,CCn1c(SCC(=O)Nc2sc(C)c(C)c2C#N)nnc1C1CC1,4370 (inactive)
6,O=C1c2ccccc2C(=O)N1c1ccccc1S(=O)C(F)(F)F (configuration not stated),2440 (inactive)
7,COCCCNC(=O)c1ccc(-c2c(C)noc2C)c2ccoc12,3520 (inactive)
8,COc1ccc(O)c(C=Nc2cc(C)on2)c1,22400 (active)
9,Clc1ccc2c(c1)C1=C(C(c3ccncc3)O2)C(c2ccc(Br)cc2)n2ncnc2N1 (configuration not stated),16600 (active)
10,COc1ccc(Cl)cc1NC(=O)CN(C)C(=O)c1ccc2n[nH]nc2c1,7700 (inactive)
11,CC(C)C[C@@H](N)c1nnc(SCC(=O)c2ccc(Cl)cc2)o1,9640 (inactive)
12,O=C(Nc1cccc(OCC(=O)N2CCOCC2)c1)C1CCCCC1,23600 (active)
13,Cc1cc(O)ccc1-c1cc(C(=O)NCc2cc(C(F)(F)F)cc(C(F)(F)F)c2)[nH]n1,4030 (inactive)
14,COCCNC(=O)C(c1ccc(C)cc1)N(C(=O)CCC(=O)Nc1ccccn1)c1cccc(C)c1 (configuration not stated),4510 (inactive)
15,COc1cccc(-c2cnc3c(NC(C)=O)cc(-c4cccc(NC(C)=O)c4)cn23)c1,3610 (inactive)
16,Nc1nnc(SCC(=O)Nc2ccc3nc(SCC(=O)Nc4ccccc4)sc3c2)s1,2450 (inactive)
17,CC(C)Oc1ccc(CN2CCC2(C)C(=O)NCc2ccc(C(F)(F)F)cc2)cc1 (configuration not stated),4110 (inactive)
18,CCN1C(=O)[C@@H]2[C@@H]3CN(S(=O)(=O)c4ccccc4C)[C@@H](c4ccc(Cl)cc4)[C@@H]3C(=O)C[C@@H]2C1=O,5460 (inactive)
19,Cc1ccc(C)c(NS(=O)(=O)c2cc(Br)cnc2N)c1,2420 (inactive)
20,CCc1nc2ccc(C(=O)Nc3ccc(OC)c(OC)c3)cn2c1N(C)C(=O)c1cccc(OC)c1,3840 (inactive)
21,O=S(=O)(N1CCCCC1)N1CCNCC1,9990 (inactive)
22,Cc1ccc([C@H]2N[C@]3(CCCN(CC4CCCCC4)C3=O)[C@H]3C(=O)N(Cc4ccccc4)C(=O)[C@@H]23)cc1,3930 (inactive)
23,O=C(NCCCNC(=O)c1ccccc1Cl)c1cnccn1,4420 (inactive)

row,Compound,fluorescence intensity
1,O=C(NNS(=O)(=O)c1ccc(Cl)cc1)C1CCN(Cc2ccccc2)CC1,9590 (inactive)
2,O=C(CC(=O)c1cccnc1)c1ccccc1,3800 (inactive)
3,COc1cccc(NC(=O)CN(C)C(=O)Cc2ccc(Cl)cc2Cl)c1,3890 (inactive)
4,O=C(COc1ccc2c(C(F)(F)F)cc(=O)oc2c1)Nc1ccc2c(c1)OCCO2,23100 (active)
5,CCNC(=O)C1(C)CCN(C(=O)c2ccccc2)C1 (configuration not stated),3880 (inactive)
6,CCOC(=O)[C@]12CCC=C1N(Cc1cccc3ccccc13)C(=O)[C@H](CC(=O)NCc1cccc(C(F)(F)F)c1)C2,4120 (inactive)
7,NC(=O)C1CCN(CC(O)CSc2ccc(F)cc2)CC1 (configuration not stated),3520 (inactive)
8,COC(=O)c1ccc(CN2C(=O)C(Cc3ccccc3)ON=C2c2ncccc2C)o1 (configuration not stated),4970 (inactive)
9,CN1C(=O)CC(N2CCN(c3ccccn3)CC2)C1=O (configuration not stated),20700 (active)
10,Cc1nn(-c2ccccc2)c(C)c1NC(=O)CCl,2020 (inactive)
11,CC1COC2C(O1)N(S(C)(=O)=O)CCN2S(C)(=O)=O (configuration not stated),25700 (active)
12,CCCNC(=O)CN(Cc1ccccc1F)S(=O)(=O)c1ccc(C)cc1,21400 (active)
13,CC(C)c1nc(-c2ccccn2)no1,21700 (active)
14,O=C(NCc1ccc2c(c1)OCO2)C12CC3CC(CC(C3)C1)C2,21300 (active)
15,O=C(Cc1ccccc1)N/N=C/c1ccc(Cl)cc1Cl,23400 (active)
16,Cc1cc(OCC(=O)N(C)c2c(N)n(Cc3ccccc3)c(=O)[nH]c2=O)c(C(C)C)cc1Cl,5120 (inactive)
17,O=C(CSc1ncccn1)NC(=O)NCc1ccccc1,10500 (inactive)
18,C/C(=N\NC(=S)Nc1ccc(C)cc1)c1cc2ccccc2o1,4230 (inactive)
19,O=C(NC1CCCC1)c1ccc(Br)s1,17100 (active)
20,Cc1[nH]c2ccccc2c1C(=O)CN1CCCC(C)C1 (configuration not stated),3780 (inactive)
21,CCOc1ccc(NC(=O)c2ccc(NC(=O)COC(=O)c3ccc(NC(=O)CC#N)cc3)cc2)cc1,4430 (inactive)
22,Cc1cccc(-c2cnc(C(O)c3ccc4ccccc4c3)[nH]2)c1 (configuration not stated),3610 (inactive)
23,CCN(CC)Cc1c(C(=O)OC)nnn1-c1nonc1N,2240 (inactive)

row,Compound,fluorescence intensity
1,O=C(CSc1nc2cccc(F)c2c(=O)n1-c1ccccc1)Nc1ccc2c(c1)CCC2,4620 (inactive)
2,COc1ccc(CCNC(=O)CN2C(=O)CCSc3ccccc32)c(OC)c1,4070 (inactive)
3,COc1cccc(N(CC(=O)NC2CCCC2)C(=O)CCCC(=O)Nc2ccccn2)c1,6270 (inactive)
4,CC(C)(C)c1ccc(S(=O)(=O)NC(=O)C2(C)CCN2C(=O)CC2CC2)cc1 (configuration not stated),4180 (inactive)
5,CCOc1ccc(NC(=O)CSc2nncn2C)cc1,3760 (inactive)
6,CCc1nc2ccc(C(=O)NC3CCN(Cc4ccccc4)CC3)cn2c1N(C)CCN1CCOCC1,3530 (inactive)
7,COc1ccc(CC(=O)Nc2sc(Cc3ccccc3)c(C)c2C(N)=O)cc1,22200 (active)
8,Cn1c(NC(=O)c2ccco2)c(-c2ccccc2Cl)c(=O)c2ccccc21,5600 (inactive)
9,FC(F)(F)c1nnc2c3ccccc3c(Cl)nn12,3190 (inactive)
10,CC(=O)N(c1ccc2oc(=O)sc2c1)S(=O)(=O)c1ccc(C)cc1,3830 (inactive)
11,Cc1ccc(S(=O)(=O)NCCC(c2ccccc2)c2ccccc2)cc1C(=O)O,3790 (inactive)
12,O=C(COC(=O)Cc1ccccc1F)NNC(=O)c1ccc(Cl)cc1,5990 (inactive)
13,Cc1cc2nc(-c3ccco3)c(Cc3cccc(F)c3)n2c(C)c1Br,5860 (inactive)
14,CCc1cc(=O)oc2cc(C)cc(OCC(=O)N3CCC[C@@H]3C(=O)O)c12,5750 (inactive)
15,CC(=O)Nc1ccc(CNc2nc(NCCN(C)C)nc3cc(-c4ccccc4)sc23)cc1,3970 (inactive)
16,Cn1c(=O)c2c(nc(Br)n2CCSc2nc3ccccc3o2)n(C)c1=O,20900 (active)
17,O=[N+]([O-])c1c(NCCO)cc(Sc2nc3ccccc3s2)c2nonc12,16100 (active)
18,Cc1cc(NC(=O)[C@H](C)NC(=O)c2ccco2)ccc1Br,3700 (inactive)
19,CCOc1cc(C)c(S(=O)(=O)NCc2ccccn2)cc1C,3700 (inactive)
20,CC1(C(=O)Nc2ccc3c(c2)OCCO3)CCN1C(=O)Cc1cc(F)ccc1F (configuration not stated),3870 (inactive)
21,Cc1ccc(C(=O)c2ccc(N3CCN(C)CC3)c([N+](=O)[O-])c2)cc1,2490 (inactive)
22,CCOC(=O)[C@]12CCC=C1N(Cc1ccco1)C(=O)[C@H](CC(=O)N1CCSCC1)C2,4160 (inactive)
23,O=c1c([N+](=O)[O-])cc(C(F)(F)F)cn1Cc1cccc(Cl)c1,22600 (active)
